{"source": "paper doi:10.1101/2025.02.07.636106", "test_in_all_cases": "cross-linking mass spectrometry", "key": {"CLCN7": {"molecular_target": "CLCN7 (UniProt P51798)", "details": "DMTMM"}, "FLCN": {"molecular_target": "FLCN (UniProt Q8NFG4)", "details": "DMTMM"}, "LAMTOR1": {"molecular_target": "LAMTOR1 (UniProt Q6IAA8)", "sequence (Q6IAA8 whole entry)": "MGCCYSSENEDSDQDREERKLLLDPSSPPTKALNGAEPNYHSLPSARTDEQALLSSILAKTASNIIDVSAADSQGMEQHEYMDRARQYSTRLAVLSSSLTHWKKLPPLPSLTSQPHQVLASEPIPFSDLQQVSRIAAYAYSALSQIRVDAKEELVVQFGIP"}, "PIP4P1": {"molecular_target": "PIP4P1 (UniProt Q86T03)", "details": "DMTMM"}, "VPS35": {"molecular_target": "VPS35 (UniProt Q96QK1)", "details": "DMTMM"}, "EEA1": {"molecular_target": "EEA1 (UniProt Q15075)", "sequence (Q15075 whole entry)": "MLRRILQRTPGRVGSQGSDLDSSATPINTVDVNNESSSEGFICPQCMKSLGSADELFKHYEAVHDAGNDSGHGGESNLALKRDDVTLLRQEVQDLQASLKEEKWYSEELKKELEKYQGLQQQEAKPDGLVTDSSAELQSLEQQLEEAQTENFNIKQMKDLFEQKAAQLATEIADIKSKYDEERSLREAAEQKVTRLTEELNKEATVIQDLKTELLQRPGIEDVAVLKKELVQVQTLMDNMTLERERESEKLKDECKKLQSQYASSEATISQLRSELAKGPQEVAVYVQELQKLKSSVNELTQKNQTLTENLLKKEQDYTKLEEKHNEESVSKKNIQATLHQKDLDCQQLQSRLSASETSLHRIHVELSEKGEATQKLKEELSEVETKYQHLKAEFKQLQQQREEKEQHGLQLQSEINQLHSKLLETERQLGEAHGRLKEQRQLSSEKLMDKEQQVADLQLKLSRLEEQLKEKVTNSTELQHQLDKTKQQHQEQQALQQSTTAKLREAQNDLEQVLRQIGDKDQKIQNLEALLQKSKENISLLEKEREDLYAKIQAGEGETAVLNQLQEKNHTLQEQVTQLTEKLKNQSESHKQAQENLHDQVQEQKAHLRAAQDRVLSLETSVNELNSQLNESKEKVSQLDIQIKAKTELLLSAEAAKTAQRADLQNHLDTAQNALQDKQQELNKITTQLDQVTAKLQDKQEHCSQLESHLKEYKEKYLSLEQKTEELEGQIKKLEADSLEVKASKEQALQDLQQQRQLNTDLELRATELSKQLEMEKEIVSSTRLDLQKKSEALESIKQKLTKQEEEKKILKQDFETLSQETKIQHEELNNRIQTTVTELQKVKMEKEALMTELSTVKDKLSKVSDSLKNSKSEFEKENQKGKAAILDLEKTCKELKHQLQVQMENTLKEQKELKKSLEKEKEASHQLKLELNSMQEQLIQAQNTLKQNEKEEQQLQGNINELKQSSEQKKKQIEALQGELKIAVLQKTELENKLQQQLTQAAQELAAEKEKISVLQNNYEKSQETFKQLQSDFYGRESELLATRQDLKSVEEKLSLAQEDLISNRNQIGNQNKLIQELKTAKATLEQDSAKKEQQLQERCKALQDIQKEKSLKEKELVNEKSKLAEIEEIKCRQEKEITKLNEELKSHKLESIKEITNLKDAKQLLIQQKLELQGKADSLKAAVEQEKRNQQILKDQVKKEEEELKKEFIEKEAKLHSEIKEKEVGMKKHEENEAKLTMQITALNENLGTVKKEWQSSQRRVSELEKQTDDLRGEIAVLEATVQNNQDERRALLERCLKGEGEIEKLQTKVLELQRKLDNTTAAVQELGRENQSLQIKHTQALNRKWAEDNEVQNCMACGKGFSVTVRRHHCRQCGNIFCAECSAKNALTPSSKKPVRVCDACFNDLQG"}, "RAB11B": {"molecular_target": "RAB11B (UniProt Q15907)", "sequence (Q15907 whole entry)": "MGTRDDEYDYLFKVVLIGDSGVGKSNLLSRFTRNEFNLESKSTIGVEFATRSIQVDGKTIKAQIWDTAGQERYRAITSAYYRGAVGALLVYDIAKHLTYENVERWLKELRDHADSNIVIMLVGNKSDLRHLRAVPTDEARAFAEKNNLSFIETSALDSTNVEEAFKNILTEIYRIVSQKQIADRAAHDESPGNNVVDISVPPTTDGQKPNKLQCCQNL", "details": "DMTMM"}, "RAB14": {"molecular_target": "RAB14 (UniProt P61106)", "details": "DSSO"}, "RAB21": {"molecular_target": "RAB21 (UniProt Q9UL25)", "details": "DSSO"}, "RAB5B": {"molecular_target": "RAB5B (UniProt P61020)", "sequence (P61020 whole entry)": "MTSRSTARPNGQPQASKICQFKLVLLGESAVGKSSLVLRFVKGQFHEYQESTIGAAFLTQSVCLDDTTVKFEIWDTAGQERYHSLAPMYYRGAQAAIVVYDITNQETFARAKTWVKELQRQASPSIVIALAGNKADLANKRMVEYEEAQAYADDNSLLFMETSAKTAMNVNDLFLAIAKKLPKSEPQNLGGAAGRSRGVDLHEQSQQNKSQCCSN"}, "PICALM": {"molecular_target": "PICALM (UniProt Q13492)", "details": "DMTMM"}, "SNX7": {"molecular_target": "SNX7 (UniProt Q9UNH6)", "details": "DMTMM"}, "BORCS6": {"molecular_target": "BORCS6 (UniProt Q96GS4)", "sequence (Q96GS4 whole entry)": "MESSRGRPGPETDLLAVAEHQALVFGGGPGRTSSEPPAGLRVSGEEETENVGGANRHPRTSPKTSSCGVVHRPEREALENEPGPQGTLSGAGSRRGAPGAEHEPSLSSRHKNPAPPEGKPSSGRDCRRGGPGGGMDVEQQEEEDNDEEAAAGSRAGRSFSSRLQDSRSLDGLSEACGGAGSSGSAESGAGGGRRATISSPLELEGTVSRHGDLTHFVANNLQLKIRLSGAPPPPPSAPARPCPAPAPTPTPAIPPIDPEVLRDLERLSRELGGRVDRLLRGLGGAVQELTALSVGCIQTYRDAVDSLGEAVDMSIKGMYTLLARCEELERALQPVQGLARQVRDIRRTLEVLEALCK", "details": "DSSO"}, "CHMP5": {"molecular_target": "CHMP5 (UniProt Q9NZZ3)", "sequence (Q9NZZ3 whole entry)": "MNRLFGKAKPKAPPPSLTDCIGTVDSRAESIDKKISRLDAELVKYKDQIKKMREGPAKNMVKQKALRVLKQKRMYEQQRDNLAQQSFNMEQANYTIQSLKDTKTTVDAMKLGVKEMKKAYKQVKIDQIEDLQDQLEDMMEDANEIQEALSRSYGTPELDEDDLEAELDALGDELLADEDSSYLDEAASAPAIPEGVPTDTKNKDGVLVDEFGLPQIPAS"}, "CDK5RAP2": {"molecular_target": "CDK5RAP2 (UniProt Q96SN8)", "details": "DSSO"}, "CNPY2": {"molecular_target": "CNPY2 (UniProt Q9Y2B0)", "details": "DSSO"}, "CLTC": {"molecular_target": "CLTC (UniProt Q00610)", "sequence (Q00610 whole entry)": "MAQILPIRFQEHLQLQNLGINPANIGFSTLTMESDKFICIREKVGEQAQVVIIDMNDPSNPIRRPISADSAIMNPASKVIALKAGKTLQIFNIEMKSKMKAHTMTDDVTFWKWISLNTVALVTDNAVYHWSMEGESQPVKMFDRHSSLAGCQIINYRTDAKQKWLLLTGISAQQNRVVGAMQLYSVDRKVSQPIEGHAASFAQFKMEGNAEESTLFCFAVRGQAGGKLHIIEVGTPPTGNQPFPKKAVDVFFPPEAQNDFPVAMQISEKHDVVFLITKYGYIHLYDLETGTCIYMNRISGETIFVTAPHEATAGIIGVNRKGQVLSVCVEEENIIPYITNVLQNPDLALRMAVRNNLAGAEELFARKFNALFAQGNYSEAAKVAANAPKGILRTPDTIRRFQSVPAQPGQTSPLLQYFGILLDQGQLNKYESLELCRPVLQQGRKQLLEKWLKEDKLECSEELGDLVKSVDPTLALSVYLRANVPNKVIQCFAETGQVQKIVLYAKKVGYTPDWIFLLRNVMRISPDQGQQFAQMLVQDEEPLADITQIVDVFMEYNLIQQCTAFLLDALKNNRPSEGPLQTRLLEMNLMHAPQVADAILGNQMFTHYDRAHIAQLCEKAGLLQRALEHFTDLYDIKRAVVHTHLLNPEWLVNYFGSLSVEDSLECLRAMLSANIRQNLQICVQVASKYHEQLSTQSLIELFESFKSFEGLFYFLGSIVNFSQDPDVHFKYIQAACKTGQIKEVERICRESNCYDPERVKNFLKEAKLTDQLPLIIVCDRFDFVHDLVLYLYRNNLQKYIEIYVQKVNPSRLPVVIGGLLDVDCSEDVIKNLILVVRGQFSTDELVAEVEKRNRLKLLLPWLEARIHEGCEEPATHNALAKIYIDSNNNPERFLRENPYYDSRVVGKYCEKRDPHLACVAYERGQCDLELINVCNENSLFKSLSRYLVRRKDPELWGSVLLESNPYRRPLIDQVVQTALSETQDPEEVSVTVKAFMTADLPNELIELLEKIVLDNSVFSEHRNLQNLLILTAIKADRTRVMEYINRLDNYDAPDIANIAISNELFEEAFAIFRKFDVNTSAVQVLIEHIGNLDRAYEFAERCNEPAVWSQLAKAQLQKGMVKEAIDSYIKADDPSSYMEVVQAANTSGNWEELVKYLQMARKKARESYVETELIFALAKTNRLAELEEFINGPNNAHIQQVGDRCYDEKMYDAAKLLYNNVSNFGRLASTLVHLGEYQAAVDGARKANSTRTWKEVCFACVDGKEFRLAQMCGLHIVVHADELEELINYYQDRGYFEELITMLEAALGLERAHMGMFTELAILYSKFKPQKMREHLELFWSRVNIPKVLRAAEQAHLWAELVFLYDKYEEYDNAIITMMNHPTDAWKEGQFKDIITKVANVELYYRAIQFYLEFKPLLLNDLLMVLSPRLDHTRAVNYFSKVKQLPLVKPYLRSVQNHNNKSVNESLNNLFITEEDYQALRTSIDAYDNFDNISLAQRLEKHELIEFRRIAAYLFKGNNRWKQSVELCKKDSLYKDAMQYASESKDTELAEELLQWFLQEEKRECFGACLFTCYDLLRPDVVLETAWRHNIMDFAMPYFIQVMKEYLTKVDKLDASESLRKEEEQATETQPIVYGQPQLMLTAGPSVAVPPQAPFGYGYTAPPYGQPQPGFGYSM"}, "CHP1": {"molecular_target": "CHP1 (UniProt Q99653)", "sequence (Q99653 whole entry)": "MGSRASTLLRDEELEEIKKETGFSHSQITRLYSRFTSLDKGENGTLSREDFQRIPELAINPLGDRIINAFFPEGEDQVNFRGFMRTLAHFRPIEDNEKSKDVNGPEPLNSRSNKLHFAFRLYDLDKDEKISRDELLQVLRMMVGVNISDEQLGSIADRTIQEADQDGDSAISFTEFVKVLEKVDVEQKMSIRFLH", "details": "DSSO"}, "CCDC93": {"molecular_target": "CCDC93 (UniProt Q567U6)", "details": "DSSO"}, "CEP250": {"molecular_target": "CEP250 (UniProt Q9BV73)", "details": "DSSO"}, "CD59": {"molecular_target": "CD59 (UniProt P13987)", "sequence (P13987 whole entry)": "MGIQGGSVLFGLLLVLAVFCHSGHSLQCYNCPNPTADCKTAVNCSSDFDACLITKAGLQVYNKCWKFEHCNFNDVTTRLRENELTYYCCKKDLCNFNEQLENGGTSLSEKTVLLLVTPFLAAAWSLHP", "details": "DSSO"}, "PLBD2": {"molecular_target": "PLBD2 (UniProt Q8NHP8)", "details": "DSSO"}, "PPT1": {"molecular_target": "PPT1 (UniProt P50897)", "details": "DSSO"}, "RAB7A": {"molecular_target": "RAB7A (UniProt P51149)", "details": "DMTMM"}, "CDC5L": {"molecular_target": "CDC5L (UniProt Q99459)", "details": "DSSO"}, "CCDC40": {"molecular_target": "CCDC40 (UniProt Q4G0X9)", "details": "DMTMM"}, "CENPI": {"molecular_target": "CENPI (UniProt Q92674)", "details": "DSSO"}, "CHMP4B": {"molecular_target": "CHMP4B (UniProt Q9H444)", "sequence (Q9H444 whole entry)": "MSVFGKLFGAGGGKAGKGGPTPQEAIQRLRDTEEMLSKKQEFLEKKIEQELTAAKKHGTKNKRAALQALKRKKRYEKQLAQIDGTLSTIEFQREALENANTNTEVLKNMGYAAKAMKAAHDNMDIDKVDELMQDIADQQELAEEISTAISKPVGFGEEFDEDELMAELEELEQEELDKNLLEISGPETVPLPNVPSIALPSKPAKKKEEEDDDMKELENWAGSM"}, "BNC1": {"molecular_target": "BNC1 (UniProt Q01954)", "details": "DSSO"}, "CC2D1A": {"molecular_target": "CC2D1A (UniProt Q6P1N0)", "details": "DMTMM"}, "CCT2": {"molecular_target": "CCT2 (UniProt P78371)", "details": "DSSO"}, "CCT8": {"molecular_target": "CCT8 (UniProt P50990)", "details": "DSSO"}, "EPS15L1": {"molecular_target": "EPS15L1 (UniProt Q9UBC2)", "details": "DMTMM"}, "CEP128": {"molecular_target": "CEP128 (UniProt Q6ZU80)", "details": "DSSO"}, "CEP126": {"molecular_target": "CEP126 (UniProt Q9P2H0)", "details": "DSSO"}, "MYH11": {"molecular_target": "MYH11 (UniProt P35749)", "details": "DSSO"}, "PRPF8": {"molecular_target": "PRPF8 (UniProt Q6P2Q9)", "details": "DMTMM"}, "SNU13": {"molecular_target": "SNU13 (UniProt P55769)", "sequence (P55769 whole entry)": "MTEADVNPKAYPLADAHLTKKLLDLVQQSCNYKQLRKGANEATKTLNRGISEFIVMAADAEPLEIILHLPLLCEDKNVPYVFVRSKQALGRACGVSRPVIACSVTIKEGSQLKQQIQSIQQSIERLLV", "details": "DSSO"}, "USP39": {"molecular_target": "USP39 (UniProt Q53GS9)", "details": "DSSO"}}, "data": [{"substance": "RAB7A, P51149", "values": [{"measurement": "cross-linked residues", "setting": "CLCN7", "result": "D114 - K691"}, {"measurement": "cross-linked residues", "setting": "FLCN", "result": "D104 - K523"}, {"measurement": "cross-linked residues", "setting": "LAMTOR1; DMTMM", "result": "D104 - K20"}, {"measurement": "cross-linked residues", "setting": "LAMTOR1; DSSO", "result": "K175 - K31"}, {"measurement": "cross-linked residues", "setting": "PIP4P1", "result": "E116 - K120"}, {"measurement": "cross-linked residues", "setting": "VPS35", "result": "K32 - E231"}]}, {"substance": "RAB5C, P51148", "values": [{"measurement": "cross-linked residues", "setting": "EEA1; DHSO", "result": "E186 - E1329"}, {"measurement": "cross-linked residues", "setting": "EEA1; DSSO", "result": "K180 - K1319"}, {"measurement": "cross-linked residues", "setting": "RAB11B", "result": "E186 - K179"}, {"measurement": "cross-linked residues", "setting": "RAB14", "result": "K141 - K170"}, {"measurement": "cross-linked residues", "setting": "RAB21", "result": "K141 - K47"}, {"measurement": "cross-linked residues", "setting": "RAB5B; DHSO", "result": "E204 - E185"}, {"measurement": "cross-linked residues", "setting": "RAB5B; DSSO", "result": "K141 - K179"}]}, {"substance": "SCAMP1, O15126", "values": [{"measurement": "cross-linked residues", "setting": "PICALM", "result": "K97 - E255"}]}, {"substance": "SNX4, O95219", "values": [{"measurement": "cross-linked residues", "setting": "SNX7", "result": "E269 - K338"}]}, {"substance": "BLOC1S2, Q6QNY1", "values": [{"measurement": "cross-linked residues", "setting": "BORCS6", "result": "K92 - K224"}]}, {"substance": "CHMP4B, Q9H444", "values": [{"measurement": "cross-linked residues", "setting": "CHMP5; DHSO", "result": "E90 - E41"}, {"measurement": "cross-linked residues", "setting": "CHMP5; DSSO", "result": "K14 - K114"}]}, {"substance": "PCNT, O95613", "values": [{"measurement": "cross-linked residues", "setting": "CDK5RAP2", "result": "K2383 - K1865"}]}, {"substance": "HSP90B1, P14625", "values": [{"measurement": "cross-linked residues", "setting": "CNPY2", "result": "K161 - K49"}]}, {"substance": "CLTA, P09496", "values": [{"measurement": "cross-linked residues", "setting": "CLTC; DSSO", "result": "K156 - K1264"}]}, {"substance": "GPAT3, Q53EU6", "values": [{"measurement": "cross-linked residues", "setting": "CHP1", "result": "K81 - K188"}]}, {"substance": "RPL7A, P62424", "values": [{"measurement": "cross-linked residues", "setting": "CCDC93", "result": "K245 - K625"}]}, {"substance": "PTPN9, P43378", "values": [{"measurement": "cross-linked residues", "setting": "CLTC; DMTMM", "result": "E2 - D823"}]}, {"substance": "CROCC, Q5TZA2", "values": [{"measurement": "cross-linked residues", "setting": "CEP250", "result": "K1333 - K660"}]}, {"substance": "IGF2R, P11717", "values": [{"measurement": "cross-linked residues", "setting": "CD59", "result": "K170 - K90"}, {"measurement": "cross-linked residues", "setting": "CLTC; DSSO", "result": "K2470 - K245"}, {"measurement": "cross-linked residues", "setting": "EEA1; DMTMM", "result": "K2470 - E1329"}, {"measurement": "cross-linked residues", "setting": "PLBD2", "result": "K1030 - K367"}, {"measurement": "cross-linked residues", "setting": "PPT1", "result": "K1104 - K253"}, {"measurement": "cross-linked residues", "setting": "RAB7A", "result": "K2470 - D104"}]}, {"substance": "BCAS2, O75934", "values": [{"measurement": "cross-linked residues", "setting": "CDC5L", "result": "K177 - K771"}]}, {"substance": "PTPRF, P10586", "values": [{"measurement": "cross-linked residues", "setting": "CCDC40", "result": "E195 - K1058"}]}, {"substance": "PDCD6IP, Q8WUM4", "values": [{"measurement": "cross-linked residues", "setting": "CENPI", "result": "K285 - K618"}, {"measurement": "cross-linked residues", "setting": "CHMP4B; DSSO", "result": "K215 - K207"}]}, {"substance": "BRCA2, P51587", "values": [{"measurement": "cross-linked residues", "setting": "CLTC; DMTMM", "result": "E2070 - K367"}]}, {"substance": "XPA, P23025", "values": [{"measurement": "cross-linked residues", "setting": "CHMP4B; DMTMM", "result": "K217 - E48"}]}, {"substance": "GPAT4, Q86UL3", "values": [{"measurement": "cross-linked residues", "setting": "CHP1", "result": "K426 - K40"}]}, {"substance": "NCL, P19338", "values": [{"measurement": "cross-linked residues", "setting": "BNC1", "result": "K348 - K545"}, {"measurement": "cross-linked residues", "setting": "CC2D1A", "result": "E361 - K732"}]}, {"substance": "TCP1, P17987", "values": [{"measurement": "cross-linked residues", "setting": "CCT2", "result": "K126 - K46"}, {"measurement": "cross-linked residues", "setting": "CCT8", "result": "K494 - K466"}]}, {"substance": "AP2A1, O95782", "values": [{"measurement": "cross-linked residues", "setting": "CLTC; DSSO", "result": "K403 - K189"}, {"measurement": "cross-linked residues", "setting": "EPS15L1", "result": "K880 - E706"}]}, {"substance": "ODF2, Q5BJF6", "values": [{"measurement": "cross-linked residues", "setting": "CEP128", "result": "K780 - K552"}]}, {"substance": "PRPF6, O94906", "values": [{"measurement": "cross-linked residues", "setting": "CEP126", "result": "K137 - K501"}, {"measurement": "cross-linked residues", "setting": "MYH11", "result": "K137 - K1842"}, {"measurement": "cross-linked residues", "setting": "PRPF8", "result": "E100 - K480"}, {"measurement": "cross-linked residues", "setting": "SNU13", "result": "K775 - K113"}, {"measurement": "cross-linked residues", "setting": "USP39", "result": "K137 - K459"}]}]}
